Pf growth 48h: Primary qHTS for delayed death inhibitors of the malarial parasite plastid, 48 hour incubation | P. falciparum luciferase growth in erythrocytes, 48 h | Potency, µM (highest dose often 28.7 µM), inactives show at the top dose activity change, negative = inhibition, actives largely listed as inhibitors | 5.9% of 310,000 active; also: potency is read from the fitted curve at half-maximal effect; % is scaled to controls: 0 for no effect and ±100 for the full control effect
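Luciferase-expressing P. falciparum in infected erythrocytes (2% hematocrit, 0.1% parasitemia final) in RPMI 1640/0.5% Albumax were exposed to compound for 48 hours at 37 C, 5% CO2; growth read as luminescence.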
CHX counter: Cycloheximide Counterscreen for Small Molecule Inhibitors of Shiga Toxin | 12% of 300,000 active | cell reporter, cycloheximide protein synthesis inhibition counterscreen | AID 2314, 2010 | max response, %; in the data active = max response mostly above about 13%, no sharp cut-off; inactive = mostly below about 14%; also: read at 38.3 µM for the half of the compounds with a filed dose; 0% is about no effect
Pf growth 96h: Primary qHTS for delayed death inhibitors of the malarial parasite plastid, 96 hour incubation; P. falciparum luciferase reporter growth, 96 h; Potency, µM (highest dose often 28.7 µM), without a hit: at the top dose activity change, negative = inhibition, hits mostly inhibitors; 6.9% of 320,000 active; AID 504834, 2011; also: potency is read from the fitted curve at half-maximal effect; % is scaled to controls: 0 for no effect and ±100 for the full control effect
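Two-generation exposure (96 h) targets delayed-death phenotype. Reporter parasites carrying integrated firefly luciferase, in red cells at 2% hematocrit and 0.05% parasitemia final, kept at 37 C, 5% CO2; luminescence loss indicates inhibition.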
Shiga toxin inh: A qHTS for Small Molecule Inhibitors of Shiga Toxin; Vero cells, Shiga toxin protein synthesis inhibition reporter; inhibition, % at 38.7 µM; 9.2% of 290,000 active; AID 2315, 2010; in the data active = inhibition mostly above about 28%, no sharp cut-off; inactive = mostly below about 43%; also: 0% is about no effect
* marks the source's active call; other numbers are inactive results; i = inactive; ? = inconclusive; . = no result shown; + = active, no number; [ ] = another dose, or the depositor's remark. In the library only some 21% were active in any assay of this set; here they are far more common. Unless noted, calls follow the shape of the dose curve; as a rule, active = well fitted inhibition curve with a large enough effect; inconclusive = small, poorly fitted or top-dose-only effect, or another doubt; inactive = no such curve, though single readings can be large or run the other way.

SMILES	Pf growth 48h	CHX counter	Pf growth 96h	Shiga toxin inh
Cc1cc(C(=O)NNC(=O)c2ccc(Cl)cc2Cl)c(C)o1	16%	.	22%	.
Cc1cccc([N+](=O)[O-])c1NC(=O)COC(=O)c1nc2nccc(C)n2n1	23%	.	2%	.
CC(C)NC(=S)NC(=O)c1ccc(Cl)cc1Cl	-1%	10	50%	2
N#C/C(=N\Nc1ccc([N+](=O)[O-])cc1)C(N)=S	-8%	41*	?	88*
CCOc1ccc(N2C(=O)CSC23CCCCC3)cc1	-26%	-3	?	-5
COc1ccc2c(-c3ccccc3)cc(=S)[nH]c2c1	?	6	?	-2
O=C(CCN1C(=O)C2C3C=CC(C3)C2C1=O)Nc1ccccn1 (stereo not drawn)	-9%	-2	-27%	38
CC(C)c1nc(N(C)S(C)(=O)=O)nc(-c2ccc(F)cc2)c1/C=C/C(O)CC(O)CC(=O)O (stereo not drawn)	1%	.	-14%	.
COc1cc(/C=C/C(=O)OCC(=O)Nc2ccc(S(N)(=O)=O)cc2)ccc1O	?	28*	?	-7
CCOC(=O)N1CCN(C(=O)c2ccc3c(c2)N=C(C)c2cc(Cl)ccc2S3)CC1	9.3µM*	-2	?	-5
S=C1NC[C@H](c2ccccc2)N1CC1CCCCC1	?	1	8.3µM*	-20
COc1ccc(OC)c(Nc2cc(C)c3ccccc3n2)c1	25%	-4	?	-7
O=C(NCc1ccccn1)c1ccc(N2CCCC2=O)cc1	71%	23*	14%	27
COc1cccc(CN(C)C(=O)CNC(=O)c2ccc3c(c2)OCO3)c1OC	?	9	7%	-5
COc1ccc(C2NC(=O)NC(C)=C2C(=O)OCc2ccc3c(c2)OCO3)cc1OC (stereo not drawn)	4.7µM*	0	484%	6
CC(=O)NC(c1ccco1)c1cc(Cl)c2ccc(N(C)C)nc2c1O (stereo not drawn)	?	.	-33%	.
CCOC(=O)N1CCN(c2nc(-c3ccc(Cl)cc3)cs2)CC1	15%	36*	?	46*
O=C1NC(=O)C(=Cc2ccc(-c3ccccc3[N+](=O)[O-])o2)C(=O)N1	-1%	0	65%	4
Cc1cc(C(=O)Nc2ccccn2)cs1	433%	37*	.	48*
CCOc1ccc(NCC(=O)c2ccc(C)cc2)cc1	-8%	16*	-10%	63*
CC1CCCC(C)N1CCCNC(=O)c1ccc2c(c1)NC(=O)c1ccccc1S2 (stereo not drawn)	4.1µM*	9	?	-2
C/C(=N\Nc1nccnc1Cl)c1c(F)c(F)c(F)c(F)c1F	5%	11	-7%	29
CCCCC1=CC2=CC(=O)C(C)(OC(=O)CC)C(=O)C2=CN1c1ccc(OC)cc1 (stereo not drawn)	12µM*	0	9.3µM*	-5
CCCC(=O)c1ccc(N2CCC(C)CC2)c(F)c1	42%	43*	-15%	60*
COc1ccc(C(=O)CSc2nccn2C)cc1	103%	29*	114%	67*
SMILES	Pf growth 48h	CHX counter	Pf growth 96h	Shiga toxin inh
Clc1cccc(Nc2nc(-c3cccnc3)cs2)c1	?	40*	36%	91*
O=C(c1ccc2c(c1)OCCO2)N1CCN(Cc2ccccc2)CC1	12%	15*	?	38
COCc1ccc(C(=O)N2CCCC(C(=O)c3ccc(Cl)cc3C)C2)o1 (stereo not drawn)	6%	5	?	12
Cc1occc1-c1nnc(-c2cc([N+](=O)[O-])cc([N+](=O)[O-])c2)o1	10µM*	11	29%	18
O=C(Nc1cccc(-c2cnc3ccccc3n2)c1)c1cccc(NC(=O)c2ccco2)c1	.	43*	.	46*
CCCn1c(SCC(=O)N2c3ccccc3CCc3ccccc32)nc2c1c(=O)n(C)c(=O)n2C	15µM*	-2	i	-2
Cc1cccc(NC(=O)CCSc2ccccc2)c1C	15%	12*	-5%	19
O=C(NCc1ccc2c(c1)OCO2)c1nc(Cn2cc([N+](=O)[O-])cn2)no1	9%	1	24%	-3
COCCNC(=O)CN1CCN(S(=O)(=O)c2ccc3c(c2)CCCC3)CC1	-14%	.	-17%	.
Cc1nnc(NCc2ccco2)c2ccccc12	20%	-6	11%	-7
Cn1cc(CCNC(=O)C2CCC(=O)N(CCc3ccc(Cl)cc3)C2)cn1 (stereo not drawn)	22%	2	-21%	-10
O=C(O)CC1(CC(=O)NCc2ccncc2)CCCCC1	?	-1	?	-9
CC(=O)c1cc(-c2ccccc2)n(CCC(=O)NC(C)(C)C)c1C	-3%	8	?	-6
COc1ccc(-c2cc(C)no2)cc1S(=O)(=O)N1CCN(c2ccccc2F)CC1	-25%	-6	-21%	11
CC(=O)c1c(C)[nH]c(C(=O)OCC(=O)N2CCN(S(=O)(=O)c3ccc(C)cc3C)CC2)c1C	.	-5	8.3µM*	-13
CC(=O)c1ccc(C(=O)N2CCc3c([nH]c4ccccc34)C2c2cccc(C)n2)s1 (stereo not drawn)	?	2	13µM*	72
O=C(Nc1nc2c(Cl)ccc(Cl)c2s1)C1CC1	52%	1	78%	5
CC(C)Oc1ccccc1/C=N/NC(=O)c1ccccc1Cl	8%	12*	7%	15
CCC1=C2CC[C@H]3C(=O)N(c4ccccc4)C(=O)[C@H]3[C@H]2[C@@]2(C)C(=NCc3ccccc3)OC(=O)N2C1=O	?	-5	?	-7
O=C(CCN1C(=O)/C(=C\c2ccccc2Cl)SC1=S)Nc1cccnc1	8%	-4	?	0
O=c1oc(-c2ccccc2NS(=O)(=O)c2ccccc2)nc2ccccc12	-22%	-5	-21%	30
CNC(=S)NNC(=O)c1sc(-c2cc(C)on2)nc1C	-20%	-1	-17%	2
Cc1cccc(CSc2ccc(S(=O)(=O)N3CCCC3)cn2)c1	?	.	6.6µM*	.
COc1cccc(Nc2c3c(nc4c(-c5ccccc5)c(C)nn24)CCC3)c1	?	-5	12µM*	4
COc1cc2c(c3oc(=O)cc(CC(=O)O)c13)CCC(C)(C)O2	?	7	5.2µM*	17
SMILES	Pf growth 48h	CHX counter	Pf growth 96h	Shiga toxin inh
COc1cccc(C(=O)CSc2nnc(-c3cc(OC)cc(OC)c3)o2)c1	10%	2	5%	-13
COc1cc(/C=C/C(=O)O)cc(Br)c1O	4%	-2	45%	-1
O=C(NCc1ccccn1)c1ccco1	8%	4	-90%[5.75 µM]	8
O=C(c1cccc(NS(=O)(=O)c2ccc(F)c(F)c2)c1)N1CCCCC1	14%	.	19%	.
O=C(COc1ccccc1Cl)NC(=O)NC1CCCC1	.	26*	?	26
CCC(C)(C)NC(=O)C1CC(=O)N(CCc2ccc(F)cc2)C1 (stereo not drawn)	174%	-2	0%	-16

Assay outcomes deposited in PubChem by National Center for Advancing Translational Sciences (NCATS).
